Compounds with a hit are over-represented: about 1.3% of the library has one in this group of screens.
3CLpro inhibitor: SARS-CoV 3CLpro protease inhibition. P0C6X7. recombinant SARS-CoV 3CLpro, quenched FRET peptide cleavage. inhibition, % at 6 µM. 290,000 compounds, 0.14% hits. AID 1706; in the data active means inhibition above about 12%
CCHF vOTU inh-1: CCHFV vOTU protease inhibition; Pep-AMC fluorescence; inhibition, % at 11.5 µM; 370,000 compounds, 0.55% hits
PrP 5UTR inh: inhibition of PrP 5' UTR reporter expression; cell-based PrP 5' UTR mRNA reporter, plate reader; inhibition, % (concentration not given with the values); 340,000 compounds, 0.35% hits; in the data active means inhibition above about 52%
PrPC surface inh: reduces human prion protein on the cell surface; P04156; AID 720596; cell surface PrPC, TR-FRET read-out; 370,000 compounds, 0.43% hits; inhibition, % at 13.8 µM; in the data active means inhibition above about 24%
CCHF vOTU inh-2: confirmation of CCHF virus vOTU protease inhibitors | shares compounds with CCHF vOTU inh-1 | Recombinant CCHFV vOTU, Pep-AMC fluorescence | inhibition, % at 11.5 µM | 1,900 compounds, 17% hits | AID 686976
Of the large screens only hits and unclear results are named; the others gave an inactive call (follow-up assays come after a bar, where shown). Unless noted, no stated cut-off is given here; in the data, active means inhibition above about 30%; inactive means the rest.

CCCCOCCCNC(=O)C[C@H]1C[C@@]2(C(=O)OC)C(=C[C@H](C(C)(C)C)O[C@@H]2C)N(Cc2ccc3c(c2)OCO3)C1=O	CCHF vOTU inh-1 37.4 (no result: 3CLpro inhibitor, PrP 5UTR inh) | CCHF vOTU inh-2 inactive
CC1=NN(c2ccc(C)cc2C)C(=O)C1C(c1ccccc1O)C1C(=O)N(c2ccc(C)cc2C)N=C1C (stereo unspecified)	CCHF vOTU inh-1 44 | CCHF vOTU inh-2 inactive
Cc1ccc(-c2cc(=O)c3cc(F)ccc3[nH]2)cc1	none
COC1(NC(=O)c2ccccc2)C(C)=CC(=O)C=C1C	none
COc1ccccc1C(=O)NCCC(=O)Nc1nc2ccccc2[nH]1	none (no result: 3CLpro inhibitor)
Nc1[nH][nH]c(=O)c1N=Nc1cccc(Cl)c1	CCHF vOTU inh-1 32 | CCHF vOTU inh-2 inactive
CC(=O)Nc1ccc(/C=N/NC(=S)NC(C)C)cc1	CCHF vOTU inh-1 36 | CCHF vOTU inh-2 inactive
CCN(CC)S(=O)(=O)c1ccc(N2CCOCC2)c(NC(=O)c2cccc3ccccc23)c1	none
Cc1ncoc1C(=O)NCc1ccccc1Cl	none (no result: CCHF vOTU inh-1, PrPC surface inh)
COc1cc2c(cc1OC)-c1c(OC)c(OC)cc3c1C(C2)N(C)CC3 (stereo unspecified)	CCHF vOTU inh-1 38 | CCHF vOTU inh-2 51
COc1ccccc1-n1c([S-])c(C(=O)Nc2ccccc2C(F)(F)F)[n+]2ccc(C(=O)NCCO)cc12	none
CCOC(=O)CCC(NC(=O)c1ccc(NCN2C(=O)c3ccccc3C2=O)cc1)C(=O)OCC (stereo unspecified)	none
C#CCNC(=O)C[C@H]1C[C@@]2(C(=O)OC)C(=C[C@H](C3CCCC3)O[C@@H]2C)N(CCCCCCCC)C1=O	CCHF vOTU inh-1 39.1 (no result: 3CLpro inhibitor, PrP 5UTR inh) | CCHF vOTU inh-2 inactive
O=C(Nc1nnc([C@@H]2C[C@H](O)[C@@H](CO)O2)s1)Nc1cccc2ccccc12	none (no result: 3CLpro inhibitor, PrP 5UTR inh)
Cc1cccc(NC(=O)CSc2ncnc3sc4c(c23)CCCC4)c1	none (no result: 3CLpro inhibitor, PrP 5UTR inh)
CC(=O)N(c1ccccc1)c1ccccc1[N+](=O)[O-]	none (no result: 3CLpro inhibitor, PrP 5UTR inh)
COc1ccc(C(=O)Nc2ccc(S(=O)(=O)N3CCCCC3)cc2)cc1OC	none
Cc1cc(Br)cn2c(Cc3ccccc3C(F)(F)F)c(-c3ccccc3)nc12	none (no result: 3CLpro inhibitor, PrP 5UTR inh)
CCOC(=O)C1=C(CNC(C)(C)CC(C)(C)C)NC(=O)NC1c1cccc([N+](=O)[O-])c1 (stereo unspecified)	CCHF vOTU inh-1 31 | CCHF vOTU inh-2 inactive
COc1cc(/C=C2/C(=O)N(c3ccc(C(=O)O)cc3)N=C2C)cc(OC)c1O	CCHF vOTU inh-1 67 | CCHF vOTU inh-2 inactive
COc1ccc2c3c([nH]c2c1)[C@H](C=C(C)C)N1C(=O)[C@@H]2CCCN2C(=O)[C@@H]1C3	none (no result: 3CLpro inhibitor, PrP 5UTR inh)
CCOC(=O)C1=C(Cc2ccc(C)cc2)C(=O)c2ccccc2C1=O	CCHF vOTU inh-1 96.0 (no result: PrP 5UTR inh) | CCHF vOTU inh-2 inactive
COc1ccccc1Nc1nc(NCc2ccco2)c2ccccc2n1	none (no result: PrP 5UTR inh)
CC(=O)C1=C(C)OC2(O)c3ccccc3C(=O)C12O (stereo unspecified)	CCHF vOTU inh-1 71 (no result: PrP 5UTR inh) | CCHF vOTU inh-2 inactive
CSc1ccc(/C=C(/NC(=O)c2ccco2)C(=O)N2CCOCC2)cc1	CCHF vOTU inh-1 30 | CCHF vOTU inh-2 inactive
CC(=O)Nc1ccc(S(=O)(=O)NCC(=O)OCC(=O)N2CCc3ccccc32)cc1	CCHF vOTU inh-1 30 | CCHF vOTU inh-2 inactive
CCOc1ccccc1N1CN(C2CCCCC2)CNC1=S	none (no result: PrP 5UTR inh)
C[C@H]1CNCCN1c1ccc(N2CC[C@@H](O)C2)c(C#N)c1	CCHF vOTU inh-1 34 (no result: 3CLpro inhibitor, PrP 5UTR inh) | CCHF vOTU inh-2 inactive
CC(C)(C)c1ccc(C(=O)NCc2cccnc2)cc1	none
Cc1cc(C)nc(SCc2ccc(C(=O)O)o2)n1	none
COc1ccc(Nc2ncnc3c2oc2ccccc23)cc1	CCHF vOTU inh-1 33 | CCHF vOTU inh-2 inactive
CN(C)S(=O)(=O)N1CCCN(S(=O)(=O)N(C)C)CC1	CCHF vOTU inh-1 44 | CCHF vOTU inh-2 inactive
O=[N+]([O-])c1cc([N+](=O)[O-])c2c(=Nc3ccccc3)n(-c3ccccc3)n(O)c2c1	CCHF vOTU inh-1 31 | CCHF vOTU inh-2 inactive
O=C1CC(c2ccc(F)cc2)CC2=C1C=Nc1ccccc1N2 (stereo unspecified)	none
O=C(Cc1ccc(S(=O)(=O)N2CCOCC2)s1)Nc1ccccc1Br	none
Nc1c(C(=O)NCCCc2ccccc2)c2nc3ccccc3nc2n1Cc1cccs1	CCHF vOTU inh-1 109 | CCHF vOTU inh-2 inactive
Cc1ccccc1NC(=O)C1CCCN(c2nnc(N3CCCC3=O)s2)C1 (stereo unspecified)	none
CCCCOC(=O)CSc1nc2c(c(=O)[nH]c(=O)n2C)n1C/C=C(\C)Cl	CCHF vOTU inh-1 31 | CCHF vOTU inh-2 inactive
O=C(Nc1nc2ccccc2[nH]1)c1ccc([N+](=O)[O-])cc1	none
Cn1ccc2c(N3CCCCCC3)cc3c(c21)C1CCC3O1 (stereo unspecified)	none (no result: 3CLpro inhibitor, PrP 5UTR inh)
CCOC(=O)c1c(S(=O)(=O)NCC(=O)NCc2ccccc2Cl)c(C)n(C)c1C	none
CC1CCN(C(=O)CSc2nc3ccccc3s2)CC1	none
CCNc1ccc2noc3c2c1C(=O)c1ccccc1-3	none
CC(C)C[C@H](NC(=O)c1nc[nH]c1C(=O)NC1CCN(C(=O)OC(C)(C)C)CC1)C(=O)OC(C)(C)C	none
CC(C)CCCCCCCCc1cccc(O)c1C(=O)O	CCHF vOTU inh-1 43 (no result: 3CLpro inhibitor, PrP 5UTR inh) | CCHF vOTU inh-2 inactive
O=S(=O)(Nc1nc(-c2ccccc2)cs1)c1cccc(C(F)(F)F)c1	CCHF vOTU inh-1 32 | CCHF vOTU inh-2 inactive
COc1ccc(CN(C)C(=O)C(CCSC)NS(=O)(=O)c2ccc3c(c2)OCCO3)c(OC)c1OC (stereo unspecified)	none (no result: 3CLpro inhibitor)
NS(=O)(=O)c1ccc(NC(=O)CSc2ncnc3ccccc23)cc1	none
CC1([N+](=O)[O-])COP(=O)(Nc2cccc(F)c2)OC1 (stereo unspecified)	none (no result: 3CLpro inhibitor)
CC(SCC(=O)O)c1nc2ccccc2[nH]1 (stereo unspecified)	none
COc1cc(/C=C2\C(=O)N(c3ccccc3)N=C2C)ccc1Oc1ccc([N+](=O)[O-])cc1[N+](=O)[O-]	CCHF vOTU inh-1 48 | CCHF vOTU inh-2 inactive
CN(C)S(=O)(=O)c1cccc(NC(=S)Nc2cccc3cnccc23)c1	CCHF vOTU inh-1 39.8 | CCHF vOTU inh-2 89.0
COCCN1C=C2C(=O)C(C)(OC(=O)C3CCCC3)C(=O)C(c3ccccc3)=C2C=C1CCCC(=O)OC (stereo unspecified)	CCHF vOTU inh-1 34 (no result: 3CLpro inhibitor) | CCHF vOTU inh-2 39
Cn1nc(C(C)(C)C)cc1N1C(=O)CCC1(C)C(=O)Nc1ccc2ccccc2c1 (stereo unspecified)	none (no result: 3CLpro inhibitor, PrP 5UTR inh)
c1ccc(Cn2cc(CCOCc3ccccn3)c3ccccc32)cc1	CCHF vOTU inh-1 32 (no result: 3CLpro inhibitor, PrP 5UTR inh) | CCHF vOTU inh-2 inactive
CS(=O)(=O)c1ccc(N2CCN(S(=O)(=O)c3cccs3)CC2)c([N+](=O)[O-])c1	CCHF vOTU inh-1 35 (no result: 3CLpro inhibitor) | CCHF vOTU inh-2 inactive
CC(C)(C)NS(=O)(=O)c1ccc2nc(NC(=O)Cc3cccs3)sc2c1	none
COC(=O)c1c(NC(=O)c2cccnc2)sc(C(=O)N(C)C)c1C	none
CC1=NN(c2ccc(C)c(C)c2)C(=O)C1C(c1cccc(O)c1)C1C(=O)N(c2ccc(C)c(C)c2)N=C1C (stereo unspecified)	CCHF vOTU inh-1 42 | CCHF vOTU inh-2 inactive
Nc1nc2ncccc2cc1C(=O)NC1CC1	none (no result: 3CLpro inhibitor, PrP 5UTR inh)
Cc1ccc(NC(=O)c2sccc2SCc2cccc(C(F)(F)F)c2)cc1	CCHF vOTU inh-1 40 | CCHF vOTU inh-2 inactive
O=[N+]([O-])c1c(NCCCO)cc(SCc2ccco2)c2nonc12	CCHF vOTU inh-1 48 | CCHF vOTU inh-2 inactive
COc1ccc(-c2cc3nnc(-c4ccccc4)nc3s2)cc1	none
CCCCNS(=O)(=O)c1ccc2nc(SCC(N)=O)[nH]c2c1	none
CCOc1ccc(NC2=C(OC)C(=O)c3ccccc3C2=O)cc1	CCHF vOTU inh-1 62 | CCHF vOTU inh-2 inactive
O=C(NC1(O)C(=O)c2ccccc2C1=O)c1c(Cl)cccc1Cl	CCHF vOTU inh-1 62 | CCHF vOTU inh-2 inactive

High-throughput results as filed in PubChem.
